HCMV inh – human cytomegalovirus inhibition | AID 1259415 | actives 4.5% (n = 410,000) | activity change, negative = inhibition, % at 57.5 µM | HFF cells, HCMV-luciferase reporter, 72 h; hits give low values; in the data active = activity change below about -60%; inconclusive = no clear call, values can overlap the other calls; inactive = above about -39%
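After 16 h attachment at 37C, HFF cells received test compound and HCMV-luciferase (1 PFU/cell); reporter luminescence read 72 h later, data normalized against buffer-only and known inhibitor Salinomycin.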
Marburg entry inh – blocks Marburg virus binding to or entry into cells. Marburg virus pseudotyped entry inhibition, cell reporter. Potency, µM (top dose mostly 37.8 µM), without a hit: top-dose activity change, negative = inhibition, actives largely listed as inhibitors. actives 1.8% (n = 300,000). AID 540276; calls by dose curve; tested in HEK293 cells; note: potency is the fitted concentration of half-maximal effect
Pf growth 48h – inhibits P. falciparum growth in the first generation, 48 h. P. falciparum luciferase growth in erythrocytes, 48 h. Potency, µM (series often up to 28.7 µM), for the others: top-dose activity change, negative = inhibition, actives largely listed as inhibitors. actives 5.9% (n = 310,000); note: potency is the fitted concentration of half-maximal effect
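Read-out is firefly luciferase luminescence from an integrated reporter in P. falciparum, so falling signal marks reduced parasite growth. Infected erythrocytes were at 2% hematocrit and 0.1% parasitemia (final) in Albumax-supplemented RPMI 1640.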
HCV inhibitor – blocks hepatitis C virus | Potency, µM (top dose mostly 41.8 µM), without a hit: at the top dose activity change, negative = inhibition, actives largely listed as inhibitors | AID 651820 | actives 3.4% (n = 340,000) | Huh7.5.1 HCVcc-Cre infection, luciferase reporter, 44 h; note: potency is the fitted concentration of half-maximal effect
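A cell-based infection assay in which seeded cells (1,000 per well) receive test compound after 4 h, are inoculated with HCVcc-Cre at approximately 0.5 moi, and are incubated 44 h before luminescence detection.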
Lassa entry inh – Lassa virus entry inhibition; Potency, µM (doses to about 37.9 µM), for inactives: at the highest dose activity change, negative = inhibition, actives largely listed as inhibitors; actives 1.2% (n = 300,000); AID 540256; Lassa virus pseudotype entry inhibition, cell reporter; calls by dose curve; tested in HEK293 cells; note: potency is the fitted concentration of half-maximal effect; nearly all actives have a fitted effect of over 50% in size
Pf growth 96h – P. falciparum growth inhibition at 96 hours; actives 6.9% (n = 320,000); P. falciparum luciferase reporter growth, 96 h; Potency, µM (highest dose often 28.7 µM), without a hit: top-dose activity change, negative = inhibition, most hits filed as inhibitors; AID 504834; note: potency is the fitted concentration of half-maximal effect
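Compounds incubated with erythrocytes infected by luciferase-expressing P. falciparum (2% hematocrit, 0.05% parasitemia final) for 96 hours, 37 C in 5% CO2. Growth inhibition scored as decreased luciferase luminescence.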
An asterisk follows results filed as active; ? = inconclusive; / = not tested or not shown; [ ] = remark or other dose. Shown are actives, neighbours in structure and some others; about 14% of the full set was active somewhere. Unless noted, calls come from the whole dose curve; as a rule, active = well fitted inhibition curve with a large enough effect; inconclusive = small, poorly fitted or top-dose-only effect, or another doubt; inactive = no such curve, though single readings can be large or run the other way. % is set by controls: 0 for no effect and ±100 for the full control effect.

SMILES	HCMV inh	Marburg entry inh	Pf growth 48h	HCV inhibitor	Lassa entry inh	Pf growth 96h
Cc1ccc(C)c(CN2C(=O)c3ccccc3Sc3ccc(C(=O)NCc4ccc5c(c4)OCO5)cc32)c1	-19	/	/	/	-22%[46.1 µM]	/
COc1ccc(NC(=S)N(CCC(C)C)C2CCN(C(C)C)CC2)cc1Cl	-62*	?	?	4µM*	?	?
COc1cc(/C=C/C(=O)OCC(=O)N2CCCC2)cc(OC)c1OC	0	/	?	-16%	/	-12%
C#CCN1c2ccccc2Sc2cccnc21	-12	20%[46.1 µM]	0.33µM*	?	13%	0.12µM*
COc1ccc(NC(=O)c2ccc(COc3ccccc3)o2)c(OC)c1	-5	/	-8%	-11%	/	8.3µM*
Cc1nnc2c(N3CCN(c4ccccc4)CC3)nc3ccc(C(=O)c4ccccc4)cc3n12	-10	16%[46.1 µM]	/	/	3%[46.1 µM]	/
Nc1nc(Nc2ccccc2Br)nc(C(F)(F)F)n1	46	/	47%	?	/	10µM*
Cc1ccccc1C(=O)Nc1sc2c(c1C(=O)N1CCCCC1)CCC(C)C2 (stereo not drawn)	-12	?	/	/	-1%[46.1 µM]	/
CC(C)(C)NC(=O)Cn1cc(C#N)c2cc(Br)ccc21	-30	11%	5.9µM*	-2%	?	/
COc1ccc(C2c3ccc(O)cc3Oc3ncn4nc(-c5ccccn5)nc4c32)cc1OC (stereo not drawn)	-7	-11%[46.1 µM]	10µM*	?	-20%	-4%
O=C(Nc1cccc(C2=NCCN2)c1)Nc1cccc(C2=NCCN2)c1	-81*	/	1.7µM*	-60%	/	1.2µM*
Cc1ccc(CCNC(=O)C2CCN(S(=O)(=O)N3CCCCC3)CC2)cc1	-30	/	-5%	-10%	/	?
Cc1ccc2[nH]c(=O)c(CN(CCCN3CCOCC3)Cc3nnnn3C3CCCC3)cc2c1	-21	?	?	0%	-7%	4%
CCN(CC)CCNc1nc(-c2cccs2)c(CC(=O)O)s1	-87*	?	12%	14%	14%	-14%
Nc1c(N(CCC2=CCCCC2)C(=O)COc2ccc(F)cc2Cl)c(=O)[nH]c(=O)n1Cc1ccccc1	-98*	/	/	?	/	/
Cc1cccc(C(O)c2ncc(-c3ccc4ccccc4c3)[nH]2)c1C (stereo not drawn)	5	/	/	/	/	/
COc1ccccc1N1CCN(S(=O)(=O)c2ccc3nc(-c4ccccc4)[nH]c3c2)CC1	60	?	-25%	-24%	?	2.9µM*
Cc1ccc(C)c(N2CCN(C(=O)c3ccc(CS(=O)Cc4cccc(Cl)c4)o3)CC2)c1 (stereo not drawn)	6	-30%[46.1 µM]	2%	-11%	?	-9%
CC(C)NC(=O)c1ccc(N(Cc2ccc(Cl)cc2)S(C)(=O)=O)cc1	17	-27%	-1%	-3%	-7%	10µM*
CCOC(=O)C1=C(C)N=c2s/c(=C\c3ccc(OCC(=O)O)cc3)c(=O)n2C1c1ccccc1 (stereo not drawn)	-29	-11%	7.4µM*	1%	8%	10µM*
COc1ccc(NC(=O)c2ccc(-c3ccc([N+](=O)[O-])cc3)o2)cc1	-61*	?	18%	-15%	17%[46.1 µM]	-15%
COC(=O)c1ccc(NC(=O)NCCn2nnc3cc(S(=O)(=O)N(C)C)ccc32)cc1	8	/	/	/	5%[46.1 µM]	/
N#C/C(=C\c1c(Oc2ccc(Cl)cc2)nc2ccccn2c1=O)C(=O)NC1CCS(=O)(=O)C1 (stereo not drawn)	23	?	0%	-28%	3.5µM*	-20%
COc1cc(OC)cc(C(=O)Nc2cccc(-c3cn4ccsc4n3)c2)c1	?	/	/	/	-10%[46.1 µM]	/
CCCCC(=O)OC1=C(C(=O)c2ccccc2)N(CC)S(=O)(=O)c2ccccc21	?	?	/	/	-11%[46.1 µM]	/
SMILES	HCMV inh	Marburg entry inh	Pf growth 48h	HCV inhibitor	Lassa entry inh	Pf growth 96h
Cc1ccccc1-n1c(SCC(=O)Nc2ccccc2Cl)nc2n[nH]c(C)c2c1=N	-22	/	?	?	/	0%
COc1cc(/C=C(\C#N)c2nc3ccccc3[nH]2)ccc1OCc1ccc(F)cc1	-78*	?	/	/	-6%[46.1 µM]	/
O=C(O)Cc1c(-c2ccccc2)c2cc(Cl)ccc2[nH]c1=O	29	?	9%	-10%	12%[46.1 µM]	-22%
Cc1cccc(OCC(=O)Nc2ccc(N3CCN(C(=O)c4ccco4)CC3)cc2)c1C	-10	?	?	-22%	-11%[46.1 µM]	?
COC(=O)c1ccc(C23CC4(C2)[C@H](CN(CC2CCCCC2)[C@@H]4c2ccccc2)C3c2ccc(C(F)(F)F)cc2)cc1 (stereo partly drawn)	13	/	?	18%	/	?
CCOC(=O)C1CCN(C(=O)C2CCCN2S(=O)(=O)c2ccc(Cl)cc2)CC1 (stereo not drawn)	1	19%	0%	/	-5%	10µM*
Cc1c(C(=O)Nc2ccccc2Br)oc2ccc(S(=O)(=O)N3CCCCCC3)cc12	11	/	/	/	22%[46.1 µM]	/
O=C(CC1(O)C(=O)Nc2cc(Cl)cc(Cl)c21)c1ccncc1 (stereo not drawn)	39	?	-10%	11µM*	?	-28%
CCCSc1ccc2nc(-c3ccccc3)cn2c1	-64*	?	-24%	?	2.2µM*	0%
CC1=C(C(=O)N(C(C)C)C(C)C)CC(CC(=O)NCc2cccs2)C(=O)N1CCCN1CCCC1=O (stereo not drawn)	-9	/	/	/	/	/
Cc1ccc(C(=O)O/N=C/c2ccc(N(C)C)cc2)cc1	?	4%	119%	1%	16%	8%
O=C(O)CCN1C(=O)c2ccncc2C1=O	4	-11%	72%	9%	17%	8%
O=S(=O)(NCCSc1nnnn1-c1ccccc1)c1cccs1	-81*	?	42%	?	2%	-1%
COC(=O)C1=C(C)N(Cc2ccccc2)C(=NCC(C)C)NC1c1cccc(C(F)(F)F)c1 (stereo not drawn)	/	9%[14.2 µM]	/	/	?	/
COc1ccccc1NC(=O)CN1CCC(C(=O)c2ccc(F)cc2)CC1	-6	-3%	6%	-30%	2%	-2%
COc1ccc(NS(=O)(=O)c2ccc(C)c(C(=O)N3CCN(Cc4cc(OC)ccc4OC)CC3)c2)cc1	-32	?	/	?	?	/
COc1cccc(-n2nnnc2S(C)(=O)=O)c1	/	?	/	?	8.9µM*	?
CCc1nnc(NC(=O)CSc2nnc(CSc3nc(C)cc(C)n3)n2C)s1	132	?	9%	-9%	-8%	?
CC(NC(=O)Nc1cccc([N+](=O)[O-])c1)(C(F)(F)F)C(F)(F)F	-93*	?	?	-21%	?	?
COc1ccc(CCNC(=O)c2noc(C(C)C)c2[N+](=O)[O-])cc1OC	?	20%	1%[0.00184 µM]	-23%	10%	28%
Cc1[nH]nc2nc(SCC(=O)NCCC3=CCCCC3)n(-c3ccc(Br)cc3)c(=N)c12	-78*	/	?	?	/	28%
COc1cccc(CN(C)C(=O)CSCC(=O)Nc2cccc(C)c2)c1OC	-16	/	?	-18%	/	?
CCOc1ccc(NC(=O)c2ccc(-c3nc(COc4ccccc4)c(C)o3)cc2)cc1	-9	/	/	/	?	/
Cc1ccc(-c2ccc(=O)n(CCC(=O)NCCc3ccccc3)n2)cc1	27	/	/	/	3%[46.1 µM]	/
CC(Sc1n[nH]c(N)n1)C(=O)C12CC3CC(CC(C3)C1)C2 (stereo not drawn)	-1	-5%	/	17%	?	0%

Bioassay records: PubChem, National Center for Advancing Translational Sciences (NCATS)
